Source: PubChem
An excerpt weighted towards active compounds, which were near 1.3% of everything screened.
Beta2AR agonist: agonists of human beta-2 adrenergic receptor inducing internalization | P07550 | Am2.2-beta2AR cells, FAP receptor internalization, flow cytometry | response, % (test concentration not listed) | 0.43% of 340,000 active | AID 504454;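 active = response above a set limit, near 3 SD of response in nonfluorescent compounds, cut at about 42% in these data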
GRK2 inh: blocks RNA aptamer binding to human GRK2. P25098. 0.59% of 330,000 active. bead flow cytometry, FAM-aptamer displacement from GRK2. inhibition of aptamer binding, % at 10 µM. AID 488847;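 active = inhibition of aptamer binding above 40%, roughly 3 SD of noise, on plates passing a quality check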;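 note: median bead fluorescence of bound FAM aptamer so fluorescent compounds give negative values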
NTR1 agonist: activates human neurotensin receptor 1; 0.17% of 330,000 active; P30989; NTR1-U2OS beta-arrestin-GFP spot imaging, agonist mode; activation, % at 20 µM; AID 493036;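 active = activation at or above 40% of the spot to cytoplasm intensity ratio, with at least 20 cells analyzed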;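 note: 0% = DMSO without peptide and 100% = 100 nM NTR1 peptide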
Bfl-1 A1 inh: inhibitors of the anti-apoptotic protein A1, read as caspase activation. 0.066% of 330,000 active. MEF A1-2A-BIM cells, Caspase-Glo 3/7 luminescence, 3 h; percent of clofoctol response, vehicle zero. caspase activation, % (concentration not given with the values). AID 2462;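 active = over half of replicate activation scores above 10%, or exactly half above 10 with the replicate mean above 10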
VLA-4 inh: inhibition in a human VLA-4 binding assay. VLA-4 expressing cells, ligand binding flow cytometry. inhibition, % (about 7 µM as worked out from the volumes in the protocol). 0.2% of 330,000 active. AID 2557; in the data active = inhibition above about 50%
Target sequence (P13612 whole entry, looked up): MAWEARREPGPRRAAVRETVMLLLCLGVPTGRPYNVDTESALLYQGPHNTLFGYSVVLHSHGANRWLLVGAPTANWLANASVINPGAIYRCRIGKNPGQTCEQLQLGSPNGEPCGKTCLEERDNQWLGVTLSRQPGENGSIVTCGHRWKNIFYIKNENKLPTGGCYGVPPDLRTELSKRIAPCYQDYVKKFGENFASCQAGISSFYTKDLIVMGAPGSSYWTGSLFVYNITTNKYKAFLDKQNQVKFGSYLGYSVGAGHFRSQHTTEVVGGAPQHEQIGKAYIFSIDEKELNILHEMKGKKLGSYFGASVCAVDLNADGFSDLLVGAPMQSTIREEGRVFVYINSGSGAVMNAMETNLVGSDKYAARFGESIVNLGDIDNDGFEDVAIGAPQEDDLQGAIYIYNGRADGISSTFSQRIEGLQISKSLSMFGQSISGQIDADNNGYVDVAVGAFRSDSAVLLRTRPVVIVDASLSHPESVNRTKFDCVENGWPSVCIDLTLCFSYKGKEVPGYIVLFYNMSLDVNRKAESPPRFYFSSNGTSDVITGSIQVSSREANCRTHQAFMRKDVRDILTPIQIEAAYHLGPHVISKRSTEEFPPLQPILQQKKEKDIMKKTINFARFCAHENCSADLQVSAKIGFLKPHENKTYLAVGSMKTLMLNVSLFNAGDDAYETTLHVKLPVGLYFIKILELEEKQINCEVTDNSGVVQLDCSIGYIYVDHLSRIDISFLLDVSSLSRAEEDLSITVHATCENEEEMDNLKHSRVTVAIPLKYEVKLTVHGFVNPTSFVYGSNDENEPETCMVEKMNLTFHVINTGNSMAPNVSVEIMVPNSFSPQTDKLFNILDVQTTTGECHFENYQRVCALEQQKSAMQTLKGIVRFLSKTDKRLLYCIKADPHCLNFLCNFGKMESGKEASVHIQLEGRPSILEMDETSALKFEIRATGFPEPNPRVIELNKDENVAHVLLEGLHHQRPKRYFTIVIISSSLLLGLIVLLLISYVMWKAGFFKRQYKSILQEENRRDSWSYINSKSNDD
GRK2 inh confirm: human GRK2 inhibition confirmation, cherry pick 1 | 4% of 2,000 active | aptamer displacement, % at 10 µM | shares compounds with GRK2 inh | bead-bound GRK2, FAM-aptamer displacement, flow cytometry | AID 504451;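 active = aptamer displacement above 40%, near three times the noise of non-fluorescent compounds, on plates passing quality checks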;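 note: negative values mostly reflect intrinsic compound fluorescence rather than true enhancement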
Aptamer quench: quenches fluorescent RNA aptamer, GRK2 hit artifact. shares compounds with GRK2 inh. Fluorescent RNA aptamer beads, quenching, flow cytometry; hits give high values. fluorescence change (kMESF span), kMESF (no concentration beside the values). 110 tested, under 10 active;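 active = compounds whose bead fluorescence drops by more than 37 kMESF across the dose range, marking them as dye quenchers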
Aptamer quench SP: counter-screen for GRK2 aptamer inhibitors: fluorescent aptamer quenchers. shares compounds with GRK2 inh. Carboxyfluorescein RNA aptamer on beads, flow cytometry quenching; hits give low values. fluorescence response (% of DMSO), % at 10 µM. 2,000 tested, under 10 active. AID 504580;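 active = compounds that quench the bead-bound fluorescent RNA probe, cutting fluorescence to under half of the solvent control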;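 note: counterscreen run without GRK2 so only probe quenching by compound is measured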
GRK2 confirm 2: confirmation of human GRK2 inhibitors binding RNA aptamer site. shares compounds with GRK2 inh. 360 tested, under 10 active. inhibition of aptamer binding, % at 10 µM. bead-bound GRK2, FAM-aptamer displacement, flow cytometry;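 active = inhibition of aptamer binding above 40%, about triple the noise seen with nonglowing compounds, on plates passing quality control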;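 note: negative values mostly come from compounds that fluoresce themselves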
FAM quench SP: counter-screen for GRK2 binding hits: quenchers of fluorescent RNA aptamer. shares compounds with GRK2 inh. carboxyfluorescein RNA aptamer beads, flow cytometry quenching; hits give low values. fluorescence response vs DMSO, % at 10 µM. 360 tested, under 10 active;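 active = response vs DMSO under 50%, meaning signal dropped by over half, treated as fluorescence quencher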;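 note: labelled aptamer on streptavidin beads without GRK2 as a quench counter-screen; 100% = bead fluorescence of DMSO wells and lower means quenching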
The depositor's hits bear a star; x = no result given.

SMILES | Beta2AR agonist | GRK2 inh | NTR1 agonist | Bfl-1 A1 inh | VLA-4 inh | GRK2 inh confirm | Aptamer quench SP | others
CC1=CC2(C)C(C3C(C)=CC2(C)C(=O)C3(C)O)C(C)(O)C1=O (stereo unspecified) | -7 | x | x | x | x | x | x
O=C1NNC(c2ccccc2)=N/C1=C\c1ccccc1 | 11 | 4 | 1 | -1 | 16 | x | x
COc1ccc(S(=O)(=O)NCC(c2ccc(F)cc2)N2CCN(C)CC2)cc1 (stereo unspecified) | -5 | 76* | 2 | 0 | 7 | 46* | 100 | Aptamer quench=0.2
Cc1cc(=O)n(CCC(=O)O)c2ccccc12 | -4 | 0 | 0 | -1 | -17 | x | x
COc1ccc(-c2csc(Nc3ccc(S(N)(=O)=O)cc3)n2)cc1 | 13 | 44* | 8 | 1 | -3 | x | x | GRK2 confirm 2=-11;FAM quench SP=100
CCOCCCNC(=O)C1(O)c2cc(Br)ccc2NC(=O)N1c1ccc(OCC)cc1 (stereo unspecified) | 0 | 61* | 0 | 1 | 6 | 0 | 102
O=C(/C=C/c1cn(-c2ccccc2)nc1-c1cccnc1)N1CCCC1 | -39 | x | x | x | x | x | x
COc1ccc(CC(=O)NNC(=O)COc2ccc(F)cc2)cc1S(=O)(=O)N1CCOCC1 | -10 | 41* | 0 | -1 | -1 | -4 | 95
Nc1c(C(=O)NCc2cccs2)nnn1CC(=O)Nc1cccc(Cl)c1 | -5 | 42* | -1 | -1 | 7 | x | x | GRK2 confirm 2=2;FAM quench SP=97
Cc1ccc(S(=O)(=O)N2[C@@H](c3ccc(C(C)(C)C)cc3)C(C(=O)O)=CC[C@H]2c2ccc(Cl)cc2)cc1 | 4 | 0 | 13 | x | 23 | x | x
COc1ccccc1/C=N\NC(=O)c1ccc(COc2ccc(C)c(C)c2)o1 | -3 | 0 | 2 | 0 | 9 | x | x
CC(=O)Nc1ccc(NC(=O)c2cc([N+](=O)[O-])cc([N+](=O)[O-])c2)cc1 | 3 | 2 | 0 | 0 | 13 | x | x
Cc1cccc(-n2ccc(=O)c(C(=O)Nc3ccc(S(=O)(=O)Nc4nccc(C)n4)cc3)n2)c1 | -11 | 94* | 0 | 1 | 2 | 1 | 99
COc1cc(-c2nnc(SCC(=O)Nc3ccc(C(=O)O)cc3)o2)cc(OC)c1OC | 5 | 0 | -2 | -1 | 2 | x | x
O=C(O)CC1(CC(=O)NCc2ccc(C(F)(F)F)cc2)CCCCC1 | -1 | 0 | 0 | 0 | -2 | x | x
CCN(CC(=O)NCc1cccs1)S(=O)(=O)c1ccc(F)cc1 | -8 | 3 | 0 | 2 | 1 | x | x
Cc1ccc(S(=O)(=O)N(C)S(=O)(=O)c2ccc(C#N)cc2)cc1 | x | 0 | 1 | 0 | 9 | x | x
CCCCNc1ccc(C(CC(N)=O)NC(=O)Cc2cccc3ccccc23)cc1[N+](=O)[O-] (stereo unspecified) | -3 | 0 | 0 | 0 | -7 | x | x
CSCCC(NS(=O)(=O)c1ccccc1F)C(=O)NCc1cccs1 (stereo unspecified) | 3 | 61* | 0 | 0 | 9 | 1 | 116
COCCN(C(=O)c1ccc(OCC(C)C)cc1)c1c(N)n(Cc2ccccc2)c(=O)[nH]c1=O | -15 | 0 | 2 | 2 | -1 | x | x
CC(C)=C1C2C=CC1C1C(=O)N(c3ccc4c(c3)OCO4)C(=O)C21 (stereo unspecified) | 1 | 0 | 3 | 4 | -2 | x | x
Cn1c(CSCc2ccccc2)nnc1SCC(=O)Nc1nccs1 | -2 | 50* | 0 | -1 | -4 | -2 | 96
